According to PubChem BioAssay (NCI):
This is part of a sample that, as a whole, favours compounds with a hit. Of some 83,000 tested, about 20% had one in any assay.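 Single-concentration screen, 48 h exposure, 96-well plates. Endpoint: percent growth. Below 10 = active.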 Activity calls are given as the source filed them.

System: IGROV1 ovarian
Experiment: NCI-60 one-dose screen, 48 h (100 = growth as untreated, 0 = no growth, -100 = all killed)
Conditions: 10 µM unless noted
Protocol: Growth inhibition of the IGROV1 human tumor cell line is measured as a screen for anti-cancer activity. Cells are grown in 96 well plates and exposed to the test compound for 48 hours. Compounds are tested at a single concentration, which is 10^-5 M for most compounds. The reported endpoint is percent growth (GI% or GIPRCNT), where numbers from 0 - 100% represent growth inhibition, and numbers from -100% - 0 represent cell death. For example, a value of 40 represents 60% growth inhibition. A value of 0 means no net growth occurred over the course of the experiment. A value of -40 indicates 40% of cells at the beginning of the experiment died by the end of the experiment. A value of -100 means all cells are dead at the end of the experiment.
NCI-60 Human Tumor Cell Lines Screen was performed using the standard one-dose NCI protocol, which is described in more detail at https://dtp.cancer.gov/discovery_development/nci-60/default.htm.
Compounds with GIPRCNT values below 10 were considered active. Activity score was based on GIPRCNT using the following formula: […]
Score is 0 for GIPRCNT values of 100 or above, 50 for GIPRCNT values of 0, and 100 for GIPRCNT values of -100.

| SMILES | growth |
| --- | --- |
| CC(=O)O[C@H]1CC[C@@]2(C)C(=CC[C@@H]3[C@@H]2CC[C@]2(C)C(Cl)=C(c4nc5ccc(Cl)cn5c4NC(C)(C)C)C[C@@H]32)C1 | 87.9% (inactive) |
| Cc1ccc(-c2nn(CC(=O)N3CCOCC3)c(N)c2C#N)cc1 | 106% (inactive) |
| CNC(=O)c1cc(Oc2cccc3nc(NC(=O)Nc4ccc(F)cc4F)ccc23)ccn1 | 35% (inactive) |
| O=C1/C(=C/c2ccc(Br)cc2)COc2ccc(O)cc21 | 84.3% (inactive) |
| CCC(=C(c1ccc(OCCN(CC)CC)cc1)c1ccc(OCCN(CC)CC)cc1)c1ccc(Cl)cc1 | -78.6% (active) |
| c1ccc(-c2nc(N3CCNCC3)c3oc(-c4ccccc4)nc3n2)cc1 | -88.8% (active) |
| NS(=O)(=O)Oc1cccc(-c2nc3sccn3c2-c2ccccc2)c1 | 54.4% (inactive) |
| COc1ccc(C2=C/C(=C\c3ccccc3O)C(=O)N2Cc2ccccc2)cc1 | 77.5% (inactive) |
| CCCCCCC/C=N/NC(=O)c1ccc(-n2cc(-c3ccccc3)nn2)cc1 | 74.9% (inactive) |
| CCCCCCCCOC(=O)c1c(C)[nH]c(/C=C2\N=C(c3ccc[nH]3)C=C2OC)c1C | 10.1% (inactive) |
| CCCN1C2CCC1/C(=C\c1ccc(OC)cc1)C(=O)/C2=C/c1ccc(OC)cc1 | 82.2% (inactive) |
| Cc1cc(N2CCOCC2)nc(N(CCCNc2ccnc3cc(Cl)ccc23)Cc2ccc3c(c2)OCO3)n1 | 4.36% (active) |
| Nc1ccc(N)c2c1C(=O)c1cccc([N+](=O)[O-])c1C2=O | 18.6% (inactive) |
| Cc1c(N2CCCCC2)[nH]c2ccccc12 | 136% (inactive) |
| CC(=O)OCC(=O)O[C@@H]1C[C@]2(C(C)C)O[C@@]1(C)[C@@H]1CC[C@@H](C)[C@H]1[C@@H]2OC(=O)/C=C/c1ccccc1 | 106% (inactive) |
| N#C/C(=C\c1cccc2cnccc12)N1N=NC2C=CC=CC21 (stereo not given) | 27.9% (inactive) |
| COc1ccc(-n2c(=O)n(-c3ccc(-c4nc5ccc(F)cc5s4)cc3)c(=O)c3cccnc32)cc1 | 90.5% (inactive) |
| CCOC(=O)/C(=C/c1ccc([N+](=O)[O-])cc1)C(=O)c1ccccc1 | 42.5% (inactive) |
| Cc1nn(-c2ccccc2)c(Oc2ccccc2)c1/C=N/NC(=O)Cn1c(=O)sc2ccccc21 | 54.4% (inactive) |
| Clc1ccc2c(NCCCn3cnc4c(N5CCCC5)nc(Cl)nc43)ccnc2c1 | 89% (inactive) |

| SMILES | growth |
| --- | --- |
| COc1ccc(N2C(=O)/C(=C/C(Cl)=C/c3ccc([N+](=O)[O-])cc3)SC2=S)cc1 | -52.7% (active) |
| COc1ccc(-c2nc(SCCC(C)C)nc(N/N=C(/C)c3ccc(N)cc3)c2C#N)cc1 | 79% (inactive) |
| CCCCCC(C)(O)C(C(=O)O)c1ccccc1 (stereo not given) | 102% (inactive) |
| COc1ccc(NC(=O)c2ccc(NC3=C(c4ccc(Cl)cc4)C(=O)NC3=O)cc2)cc1 | 92.8% (inactive) |
| CN(C)C(=O)OCc1ccc2c(Cl)cc(Cl)c(O)c2n1 | 40.9% (inactive) |
| Nc1ncnc2c1N=C(c1ccc([N+](=O)[O-])cc1)CC(c1ccc3c(c1)OCO3)N2 (stereo not given) | 51.1% (inactive) |
| CCCCCCCCCCCCCCCCCCOc1ccccc1CC(=O)OCC[N+]1(C)CCCCC1 | -32.1% (active) |
| Clc1ccc(C2=Nn3c(nnc3-c3cc(Cl)cc(Cl)c3Cl)SC2)cc1 | 22.7% (inactive) |
| C=C(C)[C@@H]1CCC[C@]2(C(=O)OC)CC[C@]3(C)[C@@H](CC[C@@H]4[C@@]5(C)CCCNC(C)(C)[C@@H]5CC[C@]43C)[C@@H]12 | 65.3% (inactive) |
| O=c1c(Cc2ccc(F)cc2)cc(-c2ccccc2)nn1C/C(=N/O)c1ccccc1 | 47.3% (inactive) |
| C=C(C[n+]1ccccc1)[C@@H]1CC[C@]2(C(=O)OC)CC[C@]3(C)[C@H](CC[C@@H]4[C@@]5(C)CCC(=O)C(C)(C)[C@@H]5CC[C@]43C)[C@@H]12 | 64.2% (inactive) |
| CN1C(=O)N(C)C2C1NN=c1s/c(=C\c3ccc(F)cc3)c(=O)n12 (stereo not given) | 11% (inactive) |
| CCN(CC)CCCNC(=O)c1c2c(n3ccccc13)C(=O)c1ncccc1C2=O | -40.3% (active) |
| CCCS(=O)(=O)Nc1cccc(Nc2ncnc3cc(NC(=O)CCl)ccc23)c1Cl | -52.6% (active) |
| CC1(C)CCC[C@]23C(=O)O[C@](O)(C(=O)C4=C[C@@](C)(/C=C/CCCc5ccc6ccc7cccc8ccc5c6c78)CC[C@@]42O)[C@@H]13 | -83% (active) |
| CN1CCN(Cc2ccc(NC(=O)c3cncc(C#Cc4c(N)ncc5c(F)cccc45)c3)cc2C(F)(F)F)CC1 | -69.4% (active) |
| O=C(Nc1ncc(Cc2cc(C(F)(F)F)ccc2Cl)s1)C(=S)N1CCOCC1 | 84.3% (inactive) |
| C=C1CC[C@@H]2[C@](C)(COC(C)=O)[C@H](OC(C)=O)CC[C@@]2(C)[C@@H]1CC(Nc1ccc(S(=O)(=O)Nc2nccc(C)n2)cc1)C1=CCOC1=O (stereo not given in full) | 25.8% (inactive) |
| CC1=NC(=S)NC(c2ccccc2)/C1=C1/CC(c2ccccc2O)NN1 (stereo not given) | 93.2% (inactive) |
| COc1ccc(/C=N/NC(=O)Cn2nnc3ccccc32)cc1 | 95.9% (inactive) |
